From PubChem BioAssay (NCI)
The panel holds about 83,000 compounds, 20% with a hit somewhere; the sample as a whole holds those more often.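 Assay: single dose, 48 h. Readout: percent growth (0 = no net growth; negative = cell death). Active: <10.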 Unmarked numbers belong to inactive results. Active and inactive are the calls of the source.

Each compound was assayed on HL-60(TB) leukemia (assay: NCI-60 one-dose screen, 48 h (100 = growth as untreated, 0 = no growth, -100 = all killed)). Settings: 10 µM unless noted.

| SMILES | growth |
| --- | --- |
| COc1ccc(Nc2nn3c(SCC(=O)c4ccc(C)cc4)nnc3s2)cc1 | 86% |
| O=C(CI)OCC(COC(=O)CI)OC(=O)CI | 53.3% |
| N#CC1=C(N)Oc2c(sc3c(Br)cccc23)C1c1ccc([N+](=O)[O-])cc1 (stereo not given) | -13.7% (active) |
| Nc1nc2ccc3[nH]ncc3c2c2c1CCCC2 | -23.4% (active) |
| Cc1ccccc1Nc1nc2nonc2nc1Nc1cccc(C)c1C | 69.8% |
| COc1ccc(NC(=O)c2ccc3c(c2)nc(-c2cc4ccccc4[nH]c2=O)n3-c2cc(C(C)(C)C)[nH]n2)cc1 | 96.8% |
| C1CN(CC2CCC(CN3CCOCC3)O2)CCO1 (stereo not given) | 87% |
| c1coc(CNc2ccnc(Nc3ccc(OCCN4CCCCC4)cc3)n2)c1 | 74.6% |
| COc1cc2nc(N3CCCC3)nc(NCC3CCCCC3)c2cc1OC | -57.2% (active) |
| O=C(C[n+]1ccccc1Cl)c1ccc2c(c1)CCCC2 | 79.2% |
| COC(=O)N1CC(Oc2ccccn2)C2CC1c1ccccc1O2 (stereo not given) | 99.8% |
| Cc1cc2nc(-c3c(-c4ccc(F)cc4)nc4sccn34)[nH]c2cc1C | 87.3% |
| C=CCCCC(=O)CCC(=O)OCC1O[C@@H](O[C@@H]2C(O)[C@@H](OC(C)=O)C(C)O[C@H]2O[C@H](CC=C)CCCCC)C(O)[C@@H](OC(=O)/C(C)=C/C)[C@@H]1OC(=O)/C=C/c1ccccc1 (stereo not given in full) | 8.45% (active) |
| CC(NC(=O)C(C)Oc1ccc(Cl)cc1Cl)C(=O)O (stereo not given) | 105% |
| O=C(CNc1ncco1)Nc1ccc(S(=O)(=O)c2ccc(NC(=O)CNc3ncco3)cc2)cc1 | 44.8% |
| Clc1cn2cc(-c3ccc(Cl)c(Cl)c3Cl)nc2s1 | 85.3% |
| COc1ccc(-c2c3c(nn2-c2ccc(N)cc2)CCc2cnoc2-3)cc1OC | 93.1% |
| c1cc(NCCCCN2CCOCC2)c2ccc3c(ccc4c(NCCN5CCOCC5)ccnc43)c2n1 | 47.2% |
| c1ccc2c(c1)Nc1cc3ccccc3cc1N2 | 7.75% (active) |
| CCCCCCNC(=O)Oc1ccc(/C(=C(\C)c2ccc(Cl)cc2)c2ccc(OCCCN(C)C)cc2)cc1 | 62.9% |

| SMILES | growth |
| --- | --- |
| CCCC(=O)OCC1OC(n2cnc3c(=S)nc[nH]c32)C(OC(=O)CCC)C1OC(=O)CCC (stereo not given) | 32.1% |
| COc1ccc2nc(N/N=C(\C)c3ccccn3)cc(C)c2c1 | -64.7% (active) |
| CCOC(=O)C1=C(CCl)N(C)C(=O)NC1c1ccc2c(c1)OCO2 (stereo not given) | 33.1% |
| CCCCOC(OCCCC)c1ccccc1 | 96.7% |
| COc1ccc(C2=NN(C(=O)c3cc(OC)c(OC)c(OC)c3)C(c3ccc(C#N)cc3)C2)cc1OC (stereo not given) | 4.24% (active) |
| O=C(Nc1cccc(-n2cc(-c3ccncc3)c(-c3ccc(Cl)c(O)c3)n2)c1)c1ccc(N2CCOCC2)c(C(F)(F)F)c1 | 51.6% |
| COc1cc(Cc2cc(-c3ccc(Cl)cc3)n[nH]c2=O)ccc1O | 93.5% |
| Cc1ccc(Cc2cnc(NC(=O)c3cc(C)oc3C)s2)cc1 | 79.1% |
| CN(C)CCCN(Cc1ccccc1O)C(=S)Nc1ccc(Cl)cc1 | 103% |
| O=C(NCCCNc1cc(-c2cn(-c3ccccc3)nc2-c2cccc(O)c2)ccn1)c1ccc(F)cc1 | -2.74% (active) |
| CN(C)c1ccc(/C=c2\s/c(=C\C(=O)C(C)(C)C)[nH]c2=O)cc1 | 119% |
| COc1ccc2cc(C(C)C(=O)Nc3ccc(S(=O)(=O)Nc4cc(C)on4)cc3)ccc2c1 (stereo not given) | 143% |
| COc1cc(/C=C2\CN(S(=O)(=O)c3ccc(C)cc3)C/C(=C\c3cc(CN4CCCC4)c(O)c(OC)c3)C2=O)cc(CN2CCCC2)c1O | -33.6% (active) |
| CCOC(=O)C(Cc1ccccc1)n1c(O)c(C=Nc2ccc(C(=O)OCCN(CC)CC)cc2)sc1=O (stereo not given) | 97.8% |
| CC[C@H](C)C(=O)O[C@H]1CCC=C2C=C[C@H](C)[C@H](CC[C@@H]3CC=CC(=O)O3)[C@H]21 | -0.21% (active) |
| COc1cccc(NC(=O)Nc2ccc(Nc3ncnc4[nH]c(C)c(C)c34)cc2)c1 | 104% |
| N#Cc1ccccc1-c1ccc(CN2C(=O)S/C(=C\c3ccc(Br)cc3)C2=O)cc1 | 96.2% |
| O=C(Oc1ccc(CCl)cc1)c1ccccc1 | -44.6% (active) |
| O=C(Nc1cnc(Nc2ccc(N3CCOCC3)nc2)nc1Oc1ccc(C(F)(F)F)cc1)c1ccncc1 | 98.6% |
| C#CCOc1cccc(Nc2ncnc3cc(NC(=O)C=C)ccc23)c1 | -16.4% (active) |
